In PubChem BioAssay AID1508600 (Functional Genomics Laboratory (NCATS/FGL), 2020):
Screen size: about 53,000 sequences; about 3,700 (7%) were called active.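 How the source made its calls: active means gene knockdowns whose robust z-score for IL-1 alpha signal is at least 2 or at most -2, so actives lie on both sides; inactive means the rest.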 Many of the other results were omitted from the sample, so actives are more common in it than they were.

test: Components of the Cytosolic LPS Sensing Pathway: Gene Identification via Genome-wide siRNA Screen; settings: RAW264.7 macrophages, IL-1a HTRF, actives lie on both sides, screened at 100 nM (by protocol), cells primed 5 h with Pam3CSK4 first;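 further: robust z of the log signal after scaling to non-targeting control siRNA wells of the plate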
Method in brief: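 Cells (RAW264.7, 1×10^4 per well) were transfected with siRNA at 100 nM and cultured 48h at 37 degrees C. Pam3CSK4 was added for 5 hours; LipidA transfection followed for 24 hour. IL-1a was then measured by HTRF.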

z-score, inactive:
GCCUUGUUACAAAUAGUCGTT against Tcf12 0.266
GGUCCAUUGCUAAAGACUGTT against Tcf19 0.0971
GGCUACAUGAGAAGCACAGTT against Disc1 1.64
CCAUCAGGUUUAAGUCGUATT against Vps36 -0.698
GGUUCAACUCUCUUUUUGATT against Atp8b5 0.347
CGAGAAGUACAAAAGGGAGTT against Ccdc103 -0.768
GGGCAUGAAUGGUUACUUATT against Mllt6 1.24
GGAAAAGAUAGAGUUACUUTT against Lrif1 0.484
GGGAUAGCUGUCACCUUCUTT against Rad9a -0.742
CCGGAGUUGAAACCUAAAATT against Hmgn5 0.524
GGUCAAAGAACAAAAAGAATT against Muc13 -0.176
GGCCCGUCACAUGAAGAAGTT against Ip6k3 0.238
GCAGAAGUGCUAUUCUUGUTT against Cnbp 0.108
GCUGAUAAAUCUGAACUACTT against Dhrs7 1.15
GCCUCAAUUGUUUACUUAUTT against Edn2 0.404
GGAAAUCUAAAAGUCCUCCTT against Il17re 0.2
GGACAUCUUUUCAAACGUGTT against Acap1 -1.09
CCAGUCAACAAGAAUCAGATT against Rptn -0.105
GGGAAAAAGGAGAACUUCUTT against Cfap161 -1.12
GGCCCAACAAUACCUGCUGTT against Rgs17 -1.5
GGAACACAAUGGGACGAGUTT against Ccl11 -1.12
GGGAUGAUUCAAUGGAUAATT against Tbx22 0.789
GCCAAAUAAUCUGAAAGCCTT against Rpl28 0.309
GGUCAUUAUUGUCAUCUACTT against Tmem9 -0.323
GGAGAAGGUUUUGAUGUGGTT against Drg1 -1.31
GGCCUACAGCUGGAAAGAATT against Chrm1 0.418
GGAGAAGCUCUUAAAGAAATT against Traf3ip3 0.959
GGAACAGCUAAAGUUGGGATT against Kcnj9 0.5
GCAGACAGUAAAUUGGUAATT against Mab21l3 0.915
CCUACUUACUCCUGUAUAATT against Adam3 1.77
CCGACACGUUCUCAAUGUCTT against Gss -0.496
GGAUCAUGCAAACCAAAGCTT against 4930522H14Rik 0.193
GGUAGAAUCCGGUUACCACTT against Tox 0.704
GCUAAUCGGAUGCUGAAGCTT against Psmb7 0.71
GCCUGUUAAUAUGCUGUAATT against Gpr83 -0.0705
GGCAUCAAGUUCUAUCUGUTT against Slc6a11 -0.704
GGUUUUAAUUUCAACUGUCTT against Tpp1 -0.468
CCUAUAUGACAAAAGACAGTT against Glra2 -0.168
GGGUUGAUUAAAGUUUAACTT against Gsx2 1.4
GCAGGGAAUAGCAAACUUATT against Nfil3 1.18
GGAGAAAAGAGGCUUCCAGTT against Lad1 0.754
CCCAAAAGUUUUUACAGCUTT against Ttpa 0.0745
GCCCUCAGGUGGUUCUUAATT against Heatr3 0.443
GGUCAACAUUAAAAUACUGTT against Map2k4 -0.0649
GGUUCAACAUGAAAAUGAUTT against Lingo2 -0.251
GGCAGAAAGUAAAUCCGUGTT against Exoc3l4 -1.22
GGAGGUGGAACAAAUAUUUTT against Emc6 0.361
GGAAUUUCUUCAGGACACUTT against Procr 0.278
CGAUCGUAUUCAAUGGAAATT against Rims2 -0.998
GGACGUGCUCAAGUUCAUCTT against Ift172 0.519
GGCAUGAAUACAUCACAGCTT against Vmn1r220 -0.808
CCCAGAAGGACGGCACUAGTT against H2-DMb2 0.265
GCCAAUAAUCCACAGGCAATT against Ryk -0.577
GGAUACACACAGAGAAUAUTT against Arhgef10l 0.161
GCGAUCUAGAAAUUGACAATT against St13 -0.59
CCUGAGGUGUUUUACAUAUTT against Med20 0.085
GGAGGGAAGAAACAAUCUATT against Rnf40 0.497
GCGUCAAAAUUAUCCGAAATT against Trnau1ap 0.124
GGACACAUUCGAAUGAACCTT against Mkrn2 0.0809
GGCCAUUGAGUGCUCCUACTT against Dhcr7 -0.113
CCACAAGCUAAUACAUGCUTT against Ubac1 -1.37
GGGCCAGCAUGUUAUCUGUTT against Kat8 -0.8
CCCUCUCUGGGACUACAUATT against Zfp395 0.00687
GGCCUCAGUUGGACUUGAATT against Scn10a -0.352
GGGAAGGAUUUUUGAUGAUTT against Arfgap1 1.33
GGACAGUGAAGAGGAUUCCTT against Anapc15 -0.988
GGAAUUUUCUCGAUUUCACTT against Pde6b 1.13
GGAAUACUCCAGUAUCUCCTT against 9130401M01Rik -0.753
GCCAGUUCAUACAAGAGGGTT against Zfp946 0.623
CCCAUGAUGCCAUCUUUAATT against 2410002F23Rik -1.03
GGAGAAUUUAGAGCUACCATT against Atg10 -1.56
GGGCAUUUGGCCUUUCUCATT against Cpsf4 -0.905
GGACUUCUCCAUCCUGCUUTT against Alg1 -0.542
GCUUAAUCCUUAGUCAGCATT against F2rl2 -0.591
CCUGUACCCGAACAUACCATT against Fabp12 -1.06
GUCUCUUUGCCCUGUGCUATT against Vmn1r239-ps 0.0206
GGUGUACCUCUGAAAAAAATT against Zbp1 -1.5
GGGAAGGGAUCCUAUAUUUTT against Lsm12 0.158
GGUUCAUCCAACUUUCAAGTT against Stac3 0.587
GGAGAAUGAGUGGUAUCUGTT against Msh2 -1.48
CGAAUAGGGAGCCAUAAGATT against Tubb6 1.66
CGUGAGAUCAUUGAUGUGGTT against Ankrd2 -1.16
CCUUCAUUGUGAUUGACAUTT against Ptpn11 -0.55
GCCAGCAUAAAUAUACUUUTT against Apol10a -0.0597
GGAAACGUAUGAACAAUAATT against Sema4f 0.896

z-score, active:
GGCUCUGGAUGAAGAACUUTT against Gfpt2 4.13
GCACCUCGGUCAUUUAUAUTT against Mettl14 -2.51
GGGAAAAGAAAGUACCUACTT against Zcchc10 2.26
CGGCAUUUGCUAAUGGUCGTT against Actl6a -2.79
GGAUGGUCACGGAAGUUCUTT against Lmf2 2.36
GGGAAAGAGUUUUACAAACTT against Ttc22 2.74
GGACAUUCUGCUACACAAGTT against Bsx 2.63
GCGCAAGCCGUAUUCGAAGTT against Hoxc12 2.95
GGCAUUGGAUCUUCAUUUUTT against Slc18a1 2.35
GGCUACAGCAAGAAGACUUTT against Ctsw 3.08
GCUGCUAUGAGAGAGUUUUTT against Serpind1 2.18
GGUCCUGGACAAAGUGUUUTT against Tubgcp5 2.48
GGCACUUCAAGGAGUUUUUTT against Lig4 3.25
GGAAGUAGGAUGAUGUUGGTT against Hmga1 -2.08
GGAGGAUUGUCCACAUGGATT against Ccl27a 4.32
GGAUGUUAUUCAGUUUUCATT against BC051019 2.37
GGACAAACGGGAAAAGAAGTT against Sprr2d -2.04
GGUAAACGAUGUACAGUUGTT against Notch2 2.6
GGAAUUGGCAUCCUUAAGCTT against Cops3 2.43
GGGAGCAAAAGCUUUACUUTT against Prl3c1 2.25
GGCAAAAGCGAAGAAUUUATT against E2f5 2.69
GGAAAGUCCUUCAUCAGCATT against Cep120 -2.91
GGGCUGGAAUCUAGGAAGUTT against Ccr10 2.68
